Reference: the supplement of paper PMC6555819

What was measured:
Assay in all cases: PBM binding z-score (relative to random genomic background probes); higher = stronger binding; sequences stand for … in GC…GCGATTGACAGCGTAGAATGAAGG
[1] = tested on: PPARg:RXRa DBDmut IVT, anti-RXR (DBD mutation: RXRa K156A/R161A, NR concentration 270 nM, RXRa partner concentration 90 nM)
How it was run: (§1)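 Binding buffer was PBS pH 7.4 with 2% milk, 0.02% Triton X-100, 1 mM DTT, 0.2 mg/mL BSA and 0.4 mg/ml salmon testes DNA. In it, ligand-free nuclear receptor dimers were incubated 1 h on custom Agilent 4×180K protein-binding microarrays carrying double-stranded probes. Antibodies against each partner (one per run) detected binding, and z-scores were calculated against random background probes after regression normalization of scanned fluorescence.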

[2] = tested on: PPARg:RXRa IVT, anti-PPARg (NR concentration 270 nM, RXRa partner concentration 90 nM)
How it was run: as §1

[3] = tested on: PPARg DBDmut:RXRa IVT, anti-PPARg (DBD mutation: PPARg1 K132A/R137A, NR concentration 270 nM, RXRa partner concentration 90 nM)
How it was run: as §1

[4] = tested on: PPARg DBDmut IVT, anti-PPARg (DBD mutation: PPARg1 K132A/R137A, NR concentration 270 nM)
How it was run: as §1

[5] = tested on: PPARg homodimer (NR concentration 180 nM)
How it was run: as §1

[6] = tested on: PXR:RXRa (NR concentration 270 nM, RXRa partner concentration 90 nM)
How it was run: as §1

[7] = tested on: PXR homodimer (NR concentration 270 nM)
How it was run: as §1

[8] = tested on: RARa:RXR (NR concentration 270 nM, RXRa partner concentration 90 nM)
How it was run: as §1

[9] = tested on: RARa homodimer (NR concentration 270 nM)
How it was run: as §1

[10] = tested on: RARb:RXRa (NR concentration 270 nM, RXRa partner concentration 90 nM)
How it was run: as §1

| Sequence | PBM binding z-score [1] | PBM binding z-score [2] | PBM binding z-score [3] | PBM binding z-score [4] | PBM binding z-score [5] | PBM binding z-score [6] | PBM binding z-score [7] | PBM binding z-score [8] | PBM binding z-score [9] | PBM binding z-score [10] |
| --- | --- | --- | --- | --- | --- | --- | --- | --- | --- | --- |
| CGTCCAAGGTCAATGCTAGGTGAGTGAAAGCATT | 3.33 | 3.79 | 0.0432 | -0.14 | 1.77 | 3.31 | 0.668 | 3.57 | 0.59 | 4.9 |
| AATACAGTGTCATCGTAGGCCAGAGTACGCACAG | 0.125 | 1.2 | 1.33 | -0.183 | -0.106 | 0.441 | -0.156 | 0.969 | 0.337 | 1.21 |
| CCTAGTTGGTCAAGGTCACTCACGCTATAGGTAC | 2.34 | 3.16 | 0.496 | 1.05 | 3.66 | 3.73 | 2.8 | 3.58 | 2.53 | 4 |
| ATATCTAGGTTATCGGGTCATTCAGTTTGCGCAT | 7.52 | 7.5 | 1.81 | 3.17 | 3.91 | 3.94 | 8.08 | 3.87 | 2.26 | 2.89 |
| TCATATAGGTAATACAGGTGAAACTCGGCATCTA | 4.14 | 3.73 | 1.2 | 0.856 | 1.01 | 0.879 | 0.269 | 1.17 | 1.3 | 0.809 |
| AGAACGAGGGCTCGCTGAGTTGATAGCAGAGTAG | -0.0756 | -0.495 | -1.3 | -0.699 | -0.792 | -0.724 | -0.639 | -0.678 | -1.21 | -0.365 |
| TCTCGGAGGACACGAAGGTCAGATCTTTCCAGAG | 1.59 | 0.717 | -0.994 | -1.02 | 2.07 | 2.44 | 2.3 | 2.16 | 0.52 | 3.35 |
| GCTAGTTGGTCAGTAAACGGTCACACACCGGTCG | 0.107 | 0.661 | 0.0589 | -0.0564 | 0.967 | 0.0338 | 0.06 | 0.591 | 0.301 | 1.76 |
| TTACCAATGTGAAAGGTCGTTGATGCACGCCTTG | 0.0484 | 2.32 | 0.0698 | 0.235 | 1.33 | 2.76 | 0.663 | 3.27 | 0.219 | 1.74 |
| CCTCGGAGGACAGAAGGTCAGAGCAGTCCGCTTT | 0.416 | 0.276 | -1.6 | -1.82 | 1.18 | 2.83 | -0.373 | 2.41 | 0.42 | 3.25 |
| CTCGAAAGGTCGTTTGAGGTGAGTATACGGATAA | 0.353 | 1.91 | 1.09 | 0.474 | 1.54 | 5.25 | 0.584 | 4.16 | -0.088 | 3.89 |
| TCTCAAAGTTCAAAGGTAACGTAAGTATCCACAC | 2.92 | 1.65 | 0.898 | 1.45 | 3.16 | 5.66 | 4.17 | 6.13 | 2.08 | 5.15 |
| CAAACTAGGTCACGAAAAGTCAAAGTCGAATGAC | 8 | 9.2 | 4.41 | 4.13 | 2.52 | 2.27 | 0.426 | 3.44 | 0.939 | 4.58 |
| GCTGCTAGGTCAGCTGATGGTCAGCTAAAGCTCG | 3.51 | 2.35 | -1.32 | -1.88 | 0.56 | -0.015 | -1.12 | 0.983 | -1.22 | 3.57 |
| CCTAGTTGGTCAGGAGGTCACTCACCGGATATGA | 1.33 | 2.97 | 0.254 | 0.0226 | 3.04 | 3.74 | 0.903 | 3.94 | 2.42 | 3.41 |
| TCAATTAGTTGAAGGGCAACCGACGAGTCCGTTT | 1.84 | 0.225 | -0.0622 | 0.241 | -0.0858 | 0.533 | 0.791 | 0.357 | -0.199 | 1.54 |
| ATCTCTAGTTAAAAGTTCAGTGAATCCCGAGGAT | 0.0721 | 0.398 | 0.853 | 1.16 | 1.56 | 1.9 | 2 | 1.03 | 1.8 | 2.2 |
| CGTCCAAGGTCGATGCTAGGTCAGTGAAAGCATT | 0.324 | 0.816 | -0.113 | -0.767 | 1.54 | 2.04 | 0.704 | 2.49 | -0.458 | 2.92 |
| ACAAGCAGGCCAAGTTTGGGTCACTCAAACAAAG | 0.823 | 1.59 | -0.817 | -0.239 | -0.0252 | 0.706 | -0.465 | 1.56 | -0.485 | 2 |
| CCTTACGGGTAAAGGTTATAGCACGGGTGGTACG | -0.138 | 1.7 | -0.079 | -0.348 | 1.08 | 1.1 | 0.1 | 2.04 | 0.398 | 1.82 |
| CAGCCTAGGTCAGGTCCAGTATAGGAGGAACGTT | 1.02 | 0.846 | -0.384 | -1.31 | 0.577 | 0.126 | -0.567 | 0.528 | -0.0442 | 3 |
| ATCTCCAGGTAACCAAGTTCAGTGAATGCCGAAC | 0.934 | 1.52 | 0.875 | 0.957 | 0.841 | 2.24 | 2.55 | 0.649 | 0.534 | 0.985 |
| CCGAGTAGGTTACGGGGCATTCAGGCAACGGTGA | 3.97 | 4.11 | -0.288 | -0.815 | 0.551 | 0.0878 | -0.35 | 0.636 | -0.584 | 1.5 |
| GTACCAAGGTGAAAAGGTCGTTGATGAGTAGGCG | 1.77 | 2.85 | 0.246 | -0.0504 | 2.35 | 2.73 | 0.862 | 3.71 | 0.82 | 3.35 |
